Where “and” joins values, the source holds several entries; their conditions need not be identical. Identical values can stand only once. Results filed as inconclusive are left out. A call without a number means that no potency is given here. Calls of active or inactive are those of the source. Unless noted, the call rests on the fitted dose curve.
What was measured:
[1] = target: Gonadotropin-releasing hormone receptor (Homo sapiens) (UniProt P30968); assay: Human gonadotropin-releasing hormone receptor (GnRHR) small molecule agonists, calcium flux assay in GnRHR-HEK293 cells (AID 1920063); further: nearly all actives have a fitted effect of over 35% in size
How it was run: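 Agonist activity was measured as intracellular calcium flux in HEK293 cells engineered to stably express human GnRHR. After dye loading for 1 hour at 37 C, compounds in DMSO were added and fluorescence was followed for 3 minutes.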

[2] = target: KiSS-1 receptor (Homo sapiens) (UniProt Q969F8); assay: Human kisspeptin (KISS1R) small molecule agonists, calcium flux assay in KISS1R-HEK293 cells (AID 1920064; active means well fitted activation curve with a large enough effect in the repeat runs)
How it was run: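 Agonist activity is monitored as intracellular calcium rise in engineered HEK293 cells carrying human KISS1R. Cells are dye-loaded for 1 h at 37 C before compound addition, and fluorescence is recorded for 3 min.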

[3] = G protein-coupled receptor (GPCR) small molecule agonists, calcium flux assay: HEK293 wild type cell line counter screen (AID 1920065)
How it was run: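 Seed cells, incubate 18 h (37 C, 5% CO2); add calcium dye, 1 h at 37 C; pin-transfer compounds, ATP control or DMSO; read fluorescence 480/540 nm each second for 3 min.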

[4] = p53 small molecule agonists, cell-based qHTS assay with human liver microsomes: qHTS cell viability counter screen (AID 1963579); further: nearly all actives have a fitted effect of over 45% in size; further: potency means the concentration at half of the fitted maximal effect
How it was run: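 Tox21 library compounds, delivered from DMSO stocks, were tested on p53RE-bla cells together with 0.5 mg/mL human liver microsomes and 0.5 mg/mL NADPH (final) over 16 h at 37 C; CellTiter-Glo luminescence served as the cytotoxicity measure.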

[5] = p53 small molecule agonists, cell-based qHTS assay with rat liver microsomes: qHTS cell viability counter screen (AID 1963580); further: nearly all actives have a fitted effect of over 45% in size; further: potency means the concentration at half of the fitted maximal effect
How it was run: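 Cytotoxicity counter screen: intracellular ATP measured by CellTiter-Glo luminescence in the same wells as the beta-lactamase reporter read, on HCT-116 p53RE-bla cells exposed 16 h at 37 C to compounds with rat liver microsomes and NADPH, each 0.5 mg/mL final.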

[6] = p53 small molecule agonists, cell-based qHTS assay: qHTS cell viability counter screen (AID 1963581); further: nearly all actives have a fitted effect of over 45% in size; further: potency means the concentration at half of the fitted maximal effect
How it was run: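 Viability was counter-screened in parallel with the p53 agonist reporter by measuring intracellular ATP luminescence in the same HCT-116 p53RE-bla wells after 16 h compound treatment at 37 C.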

[7] = target: 5-hydroxytryptamine receptor 2A (Homo sapiens) (UniProt P28223); assay: 5-hydroxytryptamine receptor 2A (HTR2A) small molecule antagonists, cell-based qHTS assay (AID 1963586); further: nearly all actives have a fitted effect of over 45% in size
How it was run: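 CHO cells stably expressing human HTR2A were plated for 18 h at 37 C, then loaded with calcium dye for 1 h. Compounds were preincubated 5 min at room temperature before DOI (4 nM solution) was added. Kinetic fluorescence was read for 3 min.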

[8] = target: 5-hydroxytryptamine receptor 2A (Homo sapiens) (UniProt P28223); assay: 5-hydroxytryptamine receptor 2A (HTR2A) small molecule agonists, cell-based qHTS assay (AID 1963587); further: nearly all actives have a fitted effect of over 30% in size
How it was run: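 CHO cells stably expressing human HTR2A, plated 18 h, loaded with calcium dye 1 h at 37 C. Agonist mode: compounds added and intracellular calcium fluorescence recorded kinetically for 2 min at 1 sec intervals.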

[9] = target: Muscarinic acetylcholine receptor M1 (Homo sapiens) (UniProt P11229); assay: Cholinergic receptor muscarinic 1 (CHRM1) small molecule antagonists, cell-based qHTS assay (AID 1963588); further: nearly all actives have a fitted effect of over 40% in size; further: potency means the concentration at half of the fitted maximal effect
How it was run: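 Compounds were tested at 15 concentrations in three independent runs. Dye-loaded CHRM1-CHO cells were exposed 5 min at room temperature before stimulation by acetylcholine added at 50nM. Intracellular calcium was read kinetically on FDSS for 3 min.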

[10] = target: Muscarinic acetylcholine receptor M1 (Homo sapiens) (UniProt P11229); assay: Cholinergic receptor muscarinic 1 (CHRM1) small molecule agonists, cell-based qHTS assay (AID 1963589); further: nearly all actives have a fitted effect of over 35% in size
How it was run: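 Cells were plated and incubated 18 h at 37 C/5% CO2, loaded with calcium dye for 1 h at 37 C, then treated with compounds in DMSO. Fluorescence was recorded kinetically at 1 sec intervals.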

[11] = target: D(2) dopamine receptor (Homo sapiens) (UniProt P14416); assay: Dopamine D2 receptor (DRD2) small molecule agonists, cell-based qHTS assay (AID 1963594); further: nearly all actives have a fitted effect of over 35% in size
How it was run: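 HEK293 cells stably expressing human DRD2, pre-treated with PDE inhibitor Ro20-1724 (0.1 mM final) and compound 10 min at room temperature, then stimulated with NKH477 (200nM […]) for 30 min. cAMP read by HTRF (665/620 nm).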

[12] = target: D(2) dopamine receptor (Homo sapiens) (UniProt P14416); assay: Dopamine D2 receptor (DRD2) small molecule antagonists, cell-based qHTS assay (AID 1963595; active means well fitted inhibition curve with a large enough effect in the signal ratio in the repeat runs, with a control signal flat; the % refers to the signal ratio)
How it was run: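 HTRF cAMP read-out at 665 and 620 nm emission (340 nm excitation). Antagonist mode: compounds were tested against 12 nM quinpirole in DRD2-HEK293 cells, with 200 nM NKH477 raising cAMP and 0.1 mM Ro20-1724 blocking its breakdown.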

[13] = target: Beta-2 adrenergic receptor (Homo sapiens) (UniProt P07550); assay: Adrenergic beta2 receptor (ADRB2) small molecule antagonists, cell-based qHTS assay (AID 1963592); further: nearly all actives have a fitted effect of over 50% in size; further: potency means the concentration at half of the fitted maximal effect
How it was run: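 Assay format: CHO-ADRB2 cells, 18-20hr seeding at 37C/5% CO2, then compound plus 1nM isoproterenol agonist mix for 0.5hr RT. Homogeneous time-resolved fluorescence cAMP detection after 1hr, expressed as 665/615 nm ratio.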

[14] = target: Beta-2 adrenergic receptor (Homo sapiens) (UniProt P07550); assay: Adrenergic beta2 receptor (ADRB2) small molecule agonists, cell-based qHTS assay (AID 1963593);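 further: CHO cells stably overexpressing human ADRB2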
How it was run: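 CHO cells stably over-expressing ADRB2 were plated overnight at 37C, then dosed with compounds plus a stimulation mix containing 100uM IBMX and 25uM Ro-20-1724 for 0.5hr at room temperature. cAMP was measured by HTRF competition, 1hr.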

[15] = cAMP Responsive Elements (CRE) small molecule agonists, cell-based qHTS assay (AID 1963590)
How it was run: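 Cells carrying a CRE-driven beta-lactamase reporter (HEK 293T) are seeded, incubated overnight (18 h), and treated with test compounds for 3 h at 37 C; reporter activity is then detected with a FRET substrate after 2 h at room temperature.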

[16] = cAMP Responsive Elements (CRE) small molecule antagonists, cell-based qHTS assay (AID 1963591; active means well fitted inhibition curve with a large enough effect in the signal ratio in the repeat runs, not every such curve was filed as active; the % refers to the signal ratio)
How it was run: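 Cells (CRE-bla HEK 293T, DMEM with 10% dialyzed FBS and 25 mM HEPES) are seeded and incubated 18 h. Compounds are added with NKH477 agonist at 0.25 uM final for 3 h, then FRET substrate for 2 h.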

[17] = p53 small molecule agonists, cell-based qHTS assay with rat liver microsomes (AID 1963578)
How it was run: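 Each plate received p53RE-bla cells, then compound, then rat liver microsomes and NADPH (both 0.5 mg/mL final). Plates were held 16 h at 37 C, and beta-lactamase activity was detected with LiveBLAzer over 2 h.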

[18] = p53 small molecule agonists, cell-based qHTS assay with human liver microsomes (AID 1963577);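 further: p53 response element beta-lactamase reporter cells with liver microsomes plus NADPH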
How it was run: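 Metabolically competent format: test substances, human liver microsomes and NADPH (both 0.5 mg/mL final) incubated with p53RE-bla cells 16 h at 37 C. Beta-lactamase reporter signal then quantified by fluorescence.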

[19] = p53 small molecule agonists, cell-based qHTS assay (AID 1963582; active means well fitted activation curve with a large enough effect in the signal ratio in the repeat runs, not every such curve was filed as active; the % refers to the signal ratio)
How it was run: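 Cells carrying a p53-responsive bla reporter are treated with test compounds for 16 h at 37 C; beta-lactamase activity is then detected with LiveBLAzer B/G FRET substrate after 2 h at room temperature.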

Sequence of 5-hydroxytryptamine receptor 2A (Homo sapiens) (P28223 whole entry, looked up): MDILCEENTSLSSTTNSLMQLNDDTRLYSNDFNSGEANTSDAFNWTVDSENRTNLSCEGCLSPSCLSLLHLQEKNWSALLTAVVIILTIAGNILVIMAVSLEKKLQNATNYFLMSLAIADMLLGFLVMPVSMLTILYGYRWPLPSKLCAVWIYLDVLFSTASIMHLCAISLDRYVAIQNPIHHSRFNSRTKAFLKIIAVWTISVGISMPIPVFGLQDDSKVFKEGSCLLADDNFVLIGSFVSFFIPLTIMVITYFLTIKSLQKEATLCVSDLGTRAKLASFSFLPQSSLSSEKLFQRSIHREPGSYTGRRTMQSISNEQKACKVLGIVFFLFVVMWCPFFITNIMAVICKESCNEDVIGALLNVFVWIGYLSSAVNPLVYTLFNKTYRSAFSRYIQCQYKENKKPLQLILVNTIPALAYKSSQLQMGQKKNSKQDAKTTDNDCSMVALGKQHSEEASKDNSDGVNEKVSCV
Sequence of Gonadotropin-releasing hormone receptor (Homo sapiens) (P30968 whole entry, looked up): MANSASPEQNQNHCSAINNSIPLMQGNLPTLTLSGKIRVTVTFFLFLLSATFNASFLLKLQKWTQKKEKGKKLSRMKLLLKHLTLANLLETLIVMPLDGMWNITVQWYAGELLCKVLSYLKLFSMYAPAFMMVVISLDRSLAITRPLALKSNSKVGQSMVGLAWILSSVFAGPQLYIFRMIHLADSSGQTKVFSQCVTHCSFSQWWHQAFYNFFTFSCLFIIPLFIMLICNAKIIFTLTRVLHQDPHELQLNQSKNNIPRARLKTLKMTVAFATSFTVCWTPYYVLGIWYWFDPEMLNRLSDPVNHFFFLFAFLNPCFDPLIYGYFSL
Sequence of Muscarinic acetylcholine receptor M1 (Homo sapiens) (P11229 whole entry, looked up): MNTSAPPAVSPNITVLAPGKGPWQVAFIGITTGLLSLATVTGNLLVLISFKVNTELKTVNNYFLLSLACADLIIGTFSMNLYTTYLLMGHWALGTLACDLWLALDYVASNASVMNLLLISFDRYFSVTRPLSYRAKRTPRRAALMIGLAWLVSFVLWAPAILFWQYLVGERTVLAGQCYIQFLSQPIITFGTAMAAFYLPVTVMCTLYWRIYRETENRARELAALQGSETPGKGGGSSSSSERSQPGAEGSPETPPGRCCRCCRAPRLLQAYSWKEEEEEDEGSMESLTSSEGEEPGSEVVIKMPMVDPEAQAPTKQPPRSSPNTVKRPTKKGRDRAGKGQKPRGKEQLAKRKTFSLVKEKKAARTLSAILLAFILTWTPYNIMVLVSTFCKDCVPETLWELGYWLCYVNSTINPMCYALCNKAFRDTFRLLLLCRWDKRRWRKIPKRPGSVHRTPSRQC
Sequence of D(2) dopamine receptor (Homo sapiens) (P14416 whole entry, looked up): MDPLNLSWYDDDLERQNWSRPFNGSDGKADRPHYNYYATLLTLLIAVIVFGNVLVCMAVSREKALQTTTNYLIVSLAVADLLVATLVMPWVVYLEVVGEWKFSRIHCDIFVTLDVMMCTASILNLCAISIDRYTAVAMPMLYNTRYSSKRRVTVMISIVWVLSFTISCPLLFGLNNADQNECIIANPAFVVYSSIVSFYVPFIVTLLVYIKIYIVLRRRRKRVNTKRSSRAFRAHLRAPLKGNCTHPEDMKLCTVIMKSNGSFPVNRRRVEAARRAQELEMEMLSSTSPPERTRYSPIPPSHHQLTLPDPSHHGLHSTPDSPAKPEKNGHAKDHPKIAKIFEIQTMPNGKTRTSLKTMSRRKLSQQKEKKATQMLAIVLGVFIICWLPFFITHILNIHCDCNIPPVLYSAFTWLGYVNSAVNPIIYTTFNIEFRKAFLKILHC
Sequence of Beta-2 adrenergic receptor (Homo sapiens) (P07550 whole entry, looked up): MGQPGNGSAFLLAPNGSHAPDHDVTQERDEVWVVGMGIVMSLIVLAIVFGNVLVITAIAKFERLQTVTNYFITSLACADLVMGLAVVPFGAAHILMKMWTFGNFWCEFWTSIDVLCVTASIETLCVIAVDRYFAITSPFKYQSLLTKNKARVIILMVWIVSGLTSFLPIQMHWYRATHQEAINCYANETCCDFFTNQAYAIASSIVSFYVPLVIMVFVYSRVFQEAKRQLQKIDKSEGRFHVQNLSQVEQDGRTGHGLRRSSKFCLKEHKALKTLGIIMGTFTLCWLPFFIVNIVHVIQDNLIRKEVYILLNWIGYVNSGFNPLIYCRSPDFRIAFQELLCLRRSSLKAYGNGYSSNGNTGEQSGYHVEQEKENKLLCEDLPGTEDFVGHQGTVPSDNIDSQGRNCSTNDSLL
Sequence of KiSS-1 receptor (Homo sapiens) (Q969F8 whole entry, looked up): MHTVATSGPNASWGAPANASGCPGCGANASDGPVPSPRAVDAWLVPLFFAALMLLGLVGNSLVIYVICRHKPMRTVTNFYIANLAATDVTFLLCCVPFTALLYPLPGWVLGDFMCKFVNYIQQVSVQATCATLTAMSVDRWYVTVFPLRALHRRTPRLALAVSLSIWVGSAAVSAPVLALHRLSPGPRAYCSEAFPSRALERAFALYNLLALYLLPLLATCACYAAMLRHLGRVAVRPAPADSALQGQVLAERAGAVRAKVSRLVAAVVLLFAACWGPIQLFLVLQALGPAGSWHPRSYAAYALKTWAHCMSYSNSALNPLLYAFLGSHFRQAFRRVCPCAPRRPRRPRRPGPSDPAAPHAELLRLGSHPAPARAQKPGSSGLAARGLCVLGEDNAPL

Row | Compound | Potency [1] | Potency [2] | Potency [3] | Potency [4] | Potency [5] | Potency [6] | Potency [7] | Potency [8] | Potency [9] | Potency [10] | Potency [11] | Potency [12] | Potency [13] | Potency [14] | Potency [15] | Potency [16] | Potency [17] | Potency [18] | Potency [19]
1 | O=C1N=C(O)CN1/N=C/c1ccc(-c2ccc([N+](=O)[O-])cc2)o1 | inactive | inactive | inactive | inactive | inactive | inactive | inactive | inactive | inactive | inactive | inactive | inactive | – | – | – | – | – | – | –
2 | C[C@H]1O[C@@H](O[C@H]2[C@@H](O)C[C@H](O[C@H]3[C@@H](O)C[C@H](O[C@H]4CC[C@@]5(C)[C@H](CC[C@@H]6[C@@H]5C[C@@H](O)[C@]5(C)[C@@H](C7=CC(=O)OC7)CC[C@]65O)C4)O[C@@H]3C)O[C@@H]2C)C[C@H](O)[C@@H]1O | inactive | inactive | inactive | 90.3 nM (active) | 205 nM (active) and 90.3 nM (active) | 102 nM (active) and 90.3 nM (active) | – | – | – | – | inactive | inactive | inactive | inactive | – | – | – | – | –
3 | CC(C)(C)C1=CC(=O)C=C(C(C)(C)C)C1=O | inactive | inactive | inactive | inactive | inactive | inactive | inactive | – | inactive | inactive | inactive | inactive | – | – | inactive | inactive | – | – | –
4 | CCCCCC1Nc2cc(C(F)(F)F)c(S(N)(=O)=O)cc2S(=O)(=O)N1 (stereo not drawn) | inactive | inactive | inactive | inactive | inactive | – | – | inactive | inactive | – | inactive | inactive | inactive | inactive | – | – | inactive | – | –
5 | CSc1ccc(O)cc1C | inactive | inactive | inactive | inactive | inactive | inactive | inactive | inactive | inactive | inactive | inactive | inactive | inactive | – | inactive | inactive | – | inactive | inactive
6 | c1ccc(C(O[C@@H]2CCCN(CCc3ccc4c(c3)OCO4)C2)c2ccccc2)cc1 | inactive | inactive | inactive | inactive | inactive | inactive | – | – | 119 nM (active) | inactive | – | inactive | 48600 nM (active) | – | – | – | inactive | – | –
7 | COc1ccc(CCN(C)CCCC(C#N)(c2ccc(OC)c(OC)c2)C(C)C)cc1OC (stereo not drawn) | inactive | inactive | inactive | inactive | inactive | inactive | – | – | – | – | inactive | inactive | inactive | – | – | – | – | – | –
8 | NC(=O)N(O)[C@@H]1COc2cc(OCc3ccccc3)ccc21 | inactive | inactive | inactive | inactive | – | – | inactive | inactive | inactive | inactive | – | inactive | – | – | – | – | – | – | –
9 | c1ccc2sc(SN(C3CCCCC3)C3CCCCC3)nc2c1 | inactive | inactive | inactive | inactive | inactive | inactive | inactive | inactive | inactive | inactive | – | inactive | inactive | – | inactive | inactive | – | – | –
10 | Cc1cc(O)c2c(O)c3c(O)cccc3cc2c1 | inactive | inactive | inactive | inactive | – | inactive | – | inactive | inactive | inactive | inactive | inactive | – | – | – | – | inactive | – | –
11 | CO[C@]1(NC(=O)CSC(F)F)C(=O)N2C(C(=O)O)=C(CSc3nnnn3CCO)CO[C@H]21 | inactive | inactive | inactive | inactive | inactive | inactive | inactive | inactive | inactive | inactive | inactive | inactive | inactive | inactive | inactive | inactive | inactive | – | inactive
12 | CCCCCCCCC(CCCCCC)C(=O)O (stereo not drawn) | inactive | inactive | inactive | inactive | – | inactive | inactive | inactive | inactive | inactive | inactive | inactive | inactive | – | – | inactive | inactive | – | inactive
13 | CC(=O)Nc1ccc(S(=O)(=O)Nc2ccc([N+](=O)[O-])cc2)cc1 | inactive | inactive | inactive | inactive | – | inactive | inactive | inactive | inactive | inactive | inactive | inactive | inactive | inactive | inactive | inactive | – | inactive | inactive
14 | O=C(O)COCCN1CCN(C(c2ccccc2)c2ccc(Cl)cc2)CC1 (stereo not drawn) | inactive | inactive | inactive | – | – | inactive | inactive | inactive | inactive | inactive | inactive | inactive | inactive | inactive | inactive | inactive | – | – | inactive
15 | CCCCNc1cc(C(=O)O)cc(S(N)(=O)=O)c1Oc1ccccc1 | inactive | inactive | inactive | inactive | inactive | inactive | – | inactive | – | inactive | inactive | inactive | inactive | – | inactive | inactive | inactive | – | inactive

Source: PubChem BioAssay (Tox21)
